High-throughput results as filed in PubChem.
The list is not random: actives were taken first. Their share in the collection is about 1.9%.
VLA-4 agonist: enhancers of LDV-FITC binding to VLA-4 integrin, primary screen, Jurkat cells, flow cytometry; AID 528, 2006; 24,000 tested, under 10 active; Integrin alpha-4 (Homo sapiens), P13612; activation, % at 10 µM (by protocol);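 active means fluorescent ligand binding to cells raised by more than 40% of the manganese-induced maximum; inconclusive means compound's own fluorescence above 85% of the ligand control signal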
Proteasome disasm: inhibitors of ATP-driven 26S proteasome dissociation, primary screen, biochemical, bead-based flow cytometry, GFP-tagged proteasome; anti-FLAG beads, GFP-proteasome disassembly; inhibition of disassembly, % (test concentration not listed); 0.2% of 24,000 active; AID 751, 2007;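 active means inhibition of disassembly above about 33%, limit read from the data; inconclusive means likely self-fluorescent, control bead median signal at least 40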;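 further: higher percent means more bead fluorescence retained so stronger block of disassembly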
Jurkat autofluor: compound autofluorescence on Jurkat cells, primary screen, artefact control for VLA-4 allosteric ligand project, cell-based, flow cytometry. AID 576, 2007. fluorescence ratio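 (tested at 10 µM compound in the well)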. 0.61% of 24,000 active. active compounds read high; 1 = vehicle-only cell background;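 active means fluorescence ratio above 2.44, which is 1 plus 3 SD of all ratios; inconclusive means signal too bright to measure linearly, ratio around 10 or more; inactive means fluorescence ratio below 2.44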;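 further: green fluorescence of cells measured with 488 nm excitation and 530 nm emission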
FPR binder: human FPR ligands by binding competition, primary screen, cell-based, FPRL1 counter-screen, flow cytometry; fMet-Leu-Phe receptor (Homo sapiens), P21462; FPR-expressing cells, fluorescent ligand binding; inhibition, % (test concentration not listed); 0.74% of 24,000 active; AID 440, 2006
Target sequence (P21462 whole entry, looked up): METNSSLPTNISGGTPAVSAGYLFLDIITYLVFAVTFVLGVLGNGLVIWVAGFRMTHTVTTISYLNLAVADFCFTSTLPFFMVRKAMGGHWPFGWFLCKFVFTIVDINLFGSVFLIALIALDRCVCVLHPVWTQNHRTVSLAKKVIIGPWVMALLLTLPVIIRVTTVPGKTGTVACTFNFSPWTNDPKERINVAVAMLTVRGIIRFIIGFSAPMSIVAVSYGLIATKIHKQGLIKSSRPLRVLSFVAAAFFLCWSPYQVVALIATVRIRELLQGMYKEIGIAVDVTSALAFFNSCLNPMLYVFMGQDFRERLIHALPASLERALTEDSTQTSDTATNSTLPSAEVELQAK
VLA-4 antagonist: inhibitors of LDV-FITC binding to Mn2+-activated VLA-4, primary screen, Jurkat cells; Integrin alpha-4 (Homo sapiens), P13612; LDV-FITC binding with Mn2+, flow cytometry; 100% = Mn2+-driven binding gain fully reversed; inhibition, % at 10 µM (by protocol); 0.2% of 24,000 active;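 active means inhibition above 50%; inconclusive means compound itself fluorescent, judged against control cell fluorescence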
FPRL1 ligand: human FPRL1 ligands by binding competition, primary screen, cell-based, FPR counter-screen, flow cytometry; N-formyl peptide receptor 2 (Homo sapiens), P25090; FPRL1-expressing cells, fluorescent ligand binding inhibition; inhibition, % (concentration not given with the values); 0.3% of 24,000 active
Target sequence (P25090 whole entry, looked up): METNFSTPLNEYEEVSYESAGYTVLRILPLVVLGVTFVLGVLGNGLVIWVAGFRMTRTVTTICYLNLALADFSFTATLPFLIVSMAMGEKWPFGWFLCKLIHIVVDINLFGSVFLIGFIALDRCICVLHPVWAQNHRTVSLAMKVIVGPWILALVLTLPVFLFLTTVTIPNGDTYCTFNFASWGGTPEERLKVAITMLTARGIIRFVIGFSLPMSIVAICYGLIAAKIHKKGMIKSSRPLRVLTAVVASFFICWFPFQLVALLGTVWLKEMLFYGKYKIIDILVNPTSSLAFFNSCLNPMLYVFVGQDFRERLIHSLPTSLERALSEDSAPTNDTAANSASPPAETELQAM
Each line names hits and unclear results; the compound was inactive in the other large screens. Unless noted, no stated cut-off is given here; in the data, active means inhibition above about 30%; inconclusive means no clear call, values can overlap the other calls; inactive means below that.

O=C(c1coc(=O)c2ccccc12)N1CCN(Cc2ccccc2)CC1	VLA-4 agonist inconclusive, VLA-4 antagonist inconclusive
N#Cc1nc(-c2ccccc2F)oc1NC1CCCCC1	none
O=C(NCC1COc2ccccc2O1)C1CCC(CNc2c(N3CCCCC3)c(=O)c2=O)CC1 (stereo unspecified)	none
CCOc1cc2[nH]c(=S)n(CCCCC(=O)NCc3ccco3)c(=O)c2cc1OCC	none
Cc1ccc(C2CC(c3ccccc3Cl)n3nc(N)nc3N2)cc1 (stereo unspecified)	none
CC1=C(C(=O)N2CCc3ccccc32)C2(CCC(C)CC2)OC1=O (stereo unspecified)	VLA-4 agonist inconclusive, Jurkat autofluor 6, VLA-4 antagonist inconclusive
COC(=O)CC1Oc2ccc(C)cc2NC1=O (stereo unspecified)	none
Cc1ccc2nc(NC3=NCN(Cc4ccco4)CN3)nc(C)c2c1	VLA-4 agonist inconclusive, Jurkat autofluor 3.5, VLA-4 antagonist inconclusive
Cc1nnc(SCc2cnc(-c3ccccc3)o2)[nH]c1=O	FPR binder 63, FPRL1 ligand 52
O=C(CCn1c(=O)oc2ccccc21)N1CCN(c2ccccc2F)CC1	none
Cc1ccc(CNC(=O)CN2C(=O)COc3ccc(C)cc32)cc1	none
Cc1nc2ccccn2c1/C(O)=C1\C(=O)C(=O)N(CCCn2ccnc2)C1c1ccncc1 (stereo unspecified)	none (no result: VLA-4 agonist, Proteasome disasm, Jurkat autofluor, VLA-4 antagonist)
C=CCn1c(SCC2=C(C(=O)OCC)C(C)NC(=O)N2)nnc1C1CCCCC1 (stereo unspecified)	none
O=C(Nc1ccc(Cl)cc1)N(Cc1cccnc1)Cc1ccco1	none
O=c1[nH]c(Nc2ccccc2)cc2ccccc12	VLA-4 agonist inconclusive, Jurkat autofluor 2.9, VLA-4 antagonist inconclusive
CCOC(=O)c1c(NC(=O)c2cc(C3CC3)on2)sc2c1CCCC2	FPRL1 ligand 58
Cc1c(NC(=O)CSc2nnc3sc4ccccc4n23)c(=O)n(-c2ccccc2)n1C	none
CCOc1ccc(CCNC(=O)C2CC(=O)N(C3CCCC3)C2)cc1OCC (stereo unspecified)	none
Cc1ccc(OC(=O)NC2CCS(=O)(=O)C2)cc1C (stereo unspecified)	none
O=C1CN(c2nc3ccccc3n3cnnc23)CC(=O)N1CCc1ccccc1	none
CCN(CC)c1ccc(C=N/C(C#N)=C(\N)C#N)cc1	VLA-4 agonist inconclusive, Proteasome disasm inconclusive, Jurkat autofluor 5.9, VLA-4 antagonist inconclusive, FPRL1 ligand 68
COc1ccc(OC)c(/C=c2\sc3nc(-c4cccs4)nn3c2=O)c1	VLA-4 agonist inconclusive, Jurkat autofluor 4.1, VLA-4 antagonist inconclusive
C=CCn1c(/N=C/c2ccc(N(C)C)cc2)nc2ccccc21	VLA-4 agonist inconclusive, Jurkat autofluor 4.8, FPR binder inconclusive, VLA-4 antagonist inconclusive, FPRL1 ligand inconclusive
CCOC(=O)Cc1cc(=O)n2[nH]c(C)c(-c3ccccc3)c2n1	FPR binder 51 (no result: VLA-4 agonist, Proteasome disasm, Jurkat autofluor, VLA-4 antagonist)
CC(C)C1N(S(=O)(=O)c2ccccc2)CCN1S(=O)(=O)c1ccccc1	none
CCOC(=O)c1c(C)oc2c1c1c(c3ccccc32)OCN(Cc2ccccn2)C1	VLA-4 antagonist 79 (no result: Proteasome disasm, FPR binder, FPRL1 ligand)
CCOc1ccc(C2N(c3ccc(F)cc3)C(=O)C3CCCN32)cc1OC (stereo unspecified)	Proteasome disasm 51
CC(O)c1c(OCc2ccccc2)ncnc1OCc1ccccc1 (stereo unspecified)	none
N#Cc1cc2c(nc1SCC(=O)Nc1sc3c(c1C#N)CCC3)CCCCC2	Proteasome disasm 105
COc1ccc(C2C(C(=O)c3cccs3)=C(O)C(=O)N2c2nnc(C)s2)cc1OC (stereo unspecified)	FPR binder 36 (no result: VLA-4 agonist, Proteasome disasm, Jurkat autofluor, VLA-4 antagonist)
COc1ccc2c(c1)C(=O)N(c1ccccc1OC)C(=O)C2	VLA-4 agonist inconclusive, Jurkat autofluor 6.3, VLA-4 antagonist inconclusive
O=C(Cn1c(=O)oc2ccccc21)N1CCN(c2ccccc2)CC1	VLA-4 agonist inconclusive, Jurkat autofluor 2.5, VLA-4 antagonist inconclusive
COc1ccc(C2C(C(=O)c3cccs3)=C(O)C(=O)N2c2nncs2)cc1 (stereo unspecified)	none (no result: VLA-4 agonist, Proteasome disasm, Jurkat autofluor, VLA-4 antagonist)
Cc1ccc(C)c(-n2c(CNC(=O)c3ccco3)nnc2SCC(=O)N2CCc3ccccc32)c1	FPR binder 55
Cc1ccc(C)c(-n2c(CNC(=O)c3ccco3)nnc2SCC(=O)Nc2nnc(C)s2)c1	none
Cc1onc(-c2ccccc2Cl)c1C(=O)Nc1cnn(Cc2ccccc2)c1	none
Cc1cccc(-n2nc3c(c2NC(=O)c2ccco2)CSC3)c1C	FPR binder 96
O=C(NCCN1CCOCC1)c1nn2c(c1Cl)NC(c1ccccc1)CC2C(F)(F)F (stereo unspecified)	none
CCN(CC(=O)Nc1ccc2c(c1)CCC2)Cc1nc2ccccc2c(=O)[nH]1	none
COc1ccc(-n2c(Cn3c(=O)sc4ccccc43)nnc2SCC(=O)N2CCOCC2)cc1	none
Cc1cc2oc(C(=O)NC3CCS(=O)(=O)C3)c(C)c2cc1C (stereo unspecified)	FPR binder 48, FPRL1 ligand 51
COC(=O)c1sc(N2C(=O)C(O)=C(C(=O)c3ccc(C)o3)C2c2ccc(F)cc2)nc1C (stereo unspecified)	VLA-4 agonist inconclusive, Jurkat autofluor 3.8, VLA-4 antagonist inconclusive
C=CCOc1ccc(C2C(C(=O)c3cccs3)=C(O)C(=O)N2c2nnc(C)s2)cc1 (stereo unspecified)	FPR binder 43 (no result: VLA-4 agonist, Proteasome disasm, Jurkat autofluor, VLA-4 antagonist)
CCOc1cc2[nH]c(=O)n(CCCCCC(=O)NCc3ccco3)c(=O)c2cc1OCC	VLA-4 antagonist 52 (no result: Proteasome disasm, FPR binder, FPRL1 ligand)
CCC(=O)Nc1ccccc1Nc1cc(C#N)c(C#N)cc1[N+](=O)[O-]	none (no result: VLA-4 agonist, Proteasome disasm, Jurkat autofluor, VLA-4 antagonist)
COC(=O)C(NS(C)(=O)=O)(c1c(C)[nH]c2ccccc12)C(F)(F)F (stereo unspecified)	none
CCOC(=O)C(NS(=O)(=O)c1ccc(Br)cc1)C(C)C (stereo unspecified)	VLA-4 agonist inconclusive, VLA-4 antagonist inconclusive
Cc1sc(NC(=O)C2CCCCC2C(=O)O)c(C(N)=O)c1-c1ccc(C(C)(C)C)cc1 (stereo unspecified)	FPR binder 49 (no result: VLA-4 agonist, Proteasome disasm, Jurkat autofluor, VLA-4 antagonist)
C=CCn1c(=O)/c(=C/c2ccc(O)cc2)s/c1=C(/C#N)c1nnc2n1CCCCC2	VLA-4 agonist inconclusive, Jurkat autofluor 3.7, VLA-4 antagonist inconclusive
CCOC(=O)N1CCC(NC(=O)c2cc3c(C)nc4ccccc4c3o2)CC1	FPR binder 40
CCCOc1ccc2c(=O)c(-c3cc(C(=O)OC)oc3C)c(C)oc2c1	none (no result: VLA-4 agonist, Proteasome disasm, Jurkat autofluor, VLA-4 antagonist)
CCOc1ccc2nc(N3CCC(C(=O)N4CCN(c5ccccn5)CC4)CC3)sc2c1	VLA-4 antagonist 54
CCOC(=O)Cn1c(=O)oc2cc(S(=O)(=O)Nc3ccc(N(CC)CC)cc3C)ccc21	VLA-4 agonist inconclusive, Jurkat autofluor 4.1, VLA-4 antagonist inconclusive, FPRL1 ligand inconclusive
COc1ccc(-n2c(Cc3cccn3C)nnc2SCC(=O)Nc2ccc(Cl)cc2)cc1	FPR binder 56
